We go through 25 compounds from PubChem BioAssay AID588335 (The Scripps Research Institute Molecular Screening Center, 2011).

In all, about 360,000 compounds went through this assay and about 4,500 (1.2%) were called active. Rule as the data show it: active = inhibition above about 30%; inactive = the rest. This excerpt belongs to a sample that is enriched for actives.

This assay in a line: GDH-TPI coupling enzyme inhibitors, primary screen, artefact control for M. tuberculosis FBA inhibitor project, biochemical, absorbance, full deck (AID 588335).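 Also: 0% = DMSO wells and 100% = wells lacking the enzyme.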 As to conditions: GDH-TPI coupled enzyme counterscreen, NADH absorbance; at 4.8 µM; active compounds read high.
As to `CN(C)C(=O)CCc1ccc2c3c([nH]c2c1)[C@]1(C)[C@@H](C(=O)N2CCOCC2)C[C@H](CC(=O)NCCc2ccccn2)C(=O)N1CC3`, the inhibition is 3.64% (inactive).

For the compound `CCSc1nnc(SCC(=O)NNC(=O)c2ccccc2F)s1`, the inhibition was -1.01% (inactive).

As to `N#C/C(C(=S)Nc1ccccc1)=C1/NN=C(N2CCOCC2)N1c1ccccc1`, the inhibition is 6.29% (inactive).

As to `COc1ccccc1C(=O)NC(=S)Nc1ccc(N2CCOCC2)cc1`, the inhibition is 19.6% (inactive).

As to `CN(Cc1ccccc1)C(=O)C(=O)c1cn(CC(=O)N2CCCC2)c2ccccc12`, the inhibition was 13.8% (inactive).

With `CC1(C)CC(=O)C/C(=N\NC(=O)c2cccs2)C1`, the inhibition is 17.8% (inactive).

Consider `CCOC(=O)CN(C(=O)CN1CCOCC1)c1ccc(Br)cc1`, for which the inhibition was 9.62% (inactive).

Turning to `CCOC(=O)N1CCC(NC(=O)C(C)n2c3ccccc3c3cnn(C)c(=O)c32)CC1` (stereo not given), the inhibition was 1.24% (inactive).

Take `C[C@H]1Cn2cnc(C(=O)N[C@@H](Cc3c[nH]c4ccccc34)C(=O)OC(C)(C)C)c2C(=O)N1`: the inhibition is 7.22% (inactive).

On to `Cc1ccc(C(=O)N/C(=C/C=C/c2ccccc2)C(=O)NCc2ccco2)cc1`, for which the inhibition was 48.9% (active).

On to `COc1ccc(CN2C(=O)C(C)S/C2=N/N=C/c2ccco2)cc1` (stereo not given), for which the inhibition is 28.3% (inactive).

With `COc1cc(/C=C/C(=O)Nc2ccc(OC)c(S(=O)(=O)N3CCOCC3)c2)ccc1OCC#N`, the inhibition was 34.9% (active).

On to `Cc1ccc(S(=O)(=O)N2CCOCC2)cc1C(=O)NC(=S)N(Cc1ccccc1)C(C)C`, for which the inhibition is -2.59% (inactive).

For `Cn1c(CC(=O)NNC(=O)c2ccccc2F)nc2ccccc21`, the inhibition was -6.69% (inactive).

Turning to `CC(C)CN(CC(C)C)C(=O)CN1c2cccc3cccc(c23)S1(=O)=O`, the inhibition was -9.01% (inactive).

As for `COc1ccc(C(=O)CN2C(=O)NC(C)(c3ccc(C)cc3)C2=O)cc1OC` (stereo not given), the inhibition was -0.32% (inactive).

For the compound `CCOC(=O)C(CC)Sc1ncnc2c1nnn2-c1ccc(F)cc1` (stereo not given), the inhibition was 11.2% (inactive).

For `C/C(=N\NC(=O)c1cc(-c2ccc(O)cc2)nc2ccccc12)c1cccnc1`, the inhibition was 30.9% (active).

For the compound `COc1ccc(/C=C(/NC(=O)c2ccccc2)C(=O)Nc2cccc(C(=O)O)c2)cc1`, the inhibition is 29.7% (inactive).

Consider `CCOc1cc(/C=C2\SC(N3CCCC(C)C3)=NC2=O)ccc1O` (stereo not given), for which the inhibition was 14.5% (inactive).

On to `O=C(NCc1cccs1)c1ccc2c(c1)ncn2C1CCCC1`, for which the inhibition was -1.75% (inactive).

`CCOC(=O)Cn1c(O)c(N=NC(=O)CNC(=O)Cc2ccccc2)c2ccccc21`: the inhibition is 28.8% (inactive).

Take `O=C(CN1CCCCCC1)Nc1c(Cl)cc(Cl)cc1Cl`: the inhibition was 3.42% (inactive).

On to `COCCNC(=S)N/N=C/c1c(C)[nH]c2ccccc12`, for which the inhibition is 31% (active).

With `CC1(C)CC(N2CCN(C(c3ccccc3)c3ccccc3)CC2)=CC(=[N+]2CCCCC2)C1`, the inhibition was 42% (active).
